Laboratory results taken from PubChem BioAssay (EPA / NIEHS).
Results filed as inconclusive are left out. Activity calls are given as the source filed them. Rule for the calls, unless noted: active = hit-call score of the fitted dose curve at least 0.9, where 1 is the maximum; inactive = score below 0.9.

Tests used:
[1] = biological target: Peroxisome proliferator-activated receptor gamma (Homo sapiens) (UniProt P37231); test: OT_PPARg_PPARgSRC1_0480: Odyssey Thera (OT) 8-hour Protein-Complementation Assay for Peroxisome Proliferator-activated Receptor Gamma / SRC-1 Co-activator (AID 2283387; active = hit-call score of the fitted dose curve at least 0.9, where 1 is the maximum;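 note: nuclear to cytoplasmic split Venus YFP fluorescence ratio reporting PPARg SRC-1 interaction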)
Summary of the method: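 Split-YFP (IFP1/IFP2) PPARg/SRC-1 reporter, HEK293T, 37 °C, 5% CO2; 8 h compound; formaldehyde fix + Draq5; high-content imaging, N/C ratio, ≥350 cells/image, positive direction vs DMSO.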

[2] = biological target: Peroxisome proliferator-activated receptor gamma (Homo sapiens) (UniProt P37231); test: OT_PPARg_PPARgSRC1_1440: Odyssey Thera (OT) 24-hour Protein-Complementation Assay for Peroxisome Proliferator-activated Receptor Gamma/ SRC-1 Co-activator (AID 2283388; active = hit-call score of the fitted dose curve at least 0.9, where 1 is the maximum;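 note: nuclear to cytoplasmic ratio of reconstituted Venus YFP fluorescence in fixed imaged cells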)
Summary of the method: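 Protein-fragment complementation between PPARg and coactivator SRC-1 was measured by fluorescence imaging in transiently transfected HEK293T cells after 24 h treatment. Signal was quantified as N/C ratio in the 488 nm channel, with DMSO as negative control.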

[3] = CEETOX_H295R_11DCORT: CeeTox H295R High-throughput Steroidogenesis Assay for 11-Deoxycortisol (11DCORT) (AID 2283432); settings: actives raise or lower the signal;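 for AC50: 11-deoxycortisol secreted into the medium measured by LC-MS/MS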
Summary of the method: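 Steroidogenesis in human H295R cells: 48 h chemical exposure after forskolin priming, 11-deoxycortisol measured by LC-MS/MS.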

[4] = CEETOX_H295R_OHPREG: CeeTox H295R High-throughput Steroidogenesis Assay for OH-Pregnenolone (OHPREG) (AID 2283434); settings: actives raise or lower the signal
Summary of the method: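 Secreted 17alpha-hydroxypregnenolone measured by HPLC-MS/MS after liquid-liquid extraction. Human adrenal H295R cells received 48 h forskolin (10 uM) stimulation before 48 h chemical exposure at 0.1% final DMSO; MTT viability in same wells; bidirectional fit against DMSO.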

[5] = CEETOX_H295R_OHPROG: CeeTox H295R High-throughput Steroidogenesis Assay for OH-Progesterone (OHPROG) (AID 2283435); settings: actives raise or lower the signal;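 for AC50: 17alpha-hydroxyprogesterone secreted into medium measured by HPLC-MS/MS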
Summary of the method: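 Medium steroid levels read by LC-MS/MS after 48 h chemical treatment (0.1% DMSO) of human adrenal H295R cells that had been forskolin-primed (10 uM, 48 h). Gain or loss fitted against DMSO; MTT cytotoxicity checked per well.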

[6] = CEETOX_H295R_ANDR: CeeTox H295R High-throughput Steroidogenesis Assay for Androstenedione (ANDR) (AID 2283436); settings: actives raise or lower the signal
Summary of the method: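 Medium from 48 h chemical-treated H295R adrenal cells was extracted with MTBE and androstenedione measured by LC-MS/MS. Activity was fit in both directions relative to DMSO. Cytotoxic concentrations were re-tested after dilution until MTT viability reached ≥70%.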

[7] = CEETOX_H295R_CORTIC: CeeTox H295R High-throughput Steroidogenesis Assay for Corticosterone (CORTIC) (AID 2283437); settings: actives raise or lower the signal
Summary of the method: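 Medium corticosterone was quantified by tandem mass spectrometry following 48 hours of chemical exposure (0.1% DMSO) in human H295R cells previously stimulated 48 hours with 10 uM forskolin. Viability checked by MTT; chemicals diluted and retested when viability fell below 70%.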

[8] = CEETOX_H295R_CORTISOL: CeeTox H295R High-throughput Steroidogenesis Assay for Cortisol (AID 2283438); settings: actives raise or lower the signal;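 note: cortisol secreted into medium quantified by LC-MS/MS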
Summary of the method: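 Cortisol measured by HPLC-MS/MS after MTBE extraction of medium from H295R cells exposed 48 h to chemical (0.1% DMSO), following 48 h prestimulation with 10 uM forskolin. Viability assessed by MTT in the same wells.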

[9] = CEETOX_H295R_DOC: CeeTox H295R High-throughput Steroidogenesis Assay for DOC (AID 2283439); settings: actives raise or lower the signal
Summary of the method: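 11-Deoxycorticosterone quantified in medium by MTBE extraction and HPLC-MS/MS after 48 h chemical exposure (0.1% DMSO) of forskolin-primed (10 uM, 48 h) H295R cells. Same-well MTT viability; data fitted bidirectionally against DMSO.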

[10] = CEETOX_H295R_ESTRADIOL: CeeTox H295R High-throughput Steroidogenesis Assay for Estradiol (AID 2283440); settings: actives raise or lower the signal;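 note: estradiol secreted into medium quantified by LC-MS/MS after dansyl derivatisation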
Summary of the method: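 Estradiol secreted into the medium was measured by tandem mass spectrometry after liquid-liquid extraction and dansylation. Human H295R cells had been forskolin-primed (10 uM, 48 h) before a 48 h chemical exposure with 0.1% DMSO.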

Measured: AC50

Peroxisome proliferator-activated receptor gamma (Homo sapiens), sequence (P37231 whole entry, looked up, the tested form may be a part): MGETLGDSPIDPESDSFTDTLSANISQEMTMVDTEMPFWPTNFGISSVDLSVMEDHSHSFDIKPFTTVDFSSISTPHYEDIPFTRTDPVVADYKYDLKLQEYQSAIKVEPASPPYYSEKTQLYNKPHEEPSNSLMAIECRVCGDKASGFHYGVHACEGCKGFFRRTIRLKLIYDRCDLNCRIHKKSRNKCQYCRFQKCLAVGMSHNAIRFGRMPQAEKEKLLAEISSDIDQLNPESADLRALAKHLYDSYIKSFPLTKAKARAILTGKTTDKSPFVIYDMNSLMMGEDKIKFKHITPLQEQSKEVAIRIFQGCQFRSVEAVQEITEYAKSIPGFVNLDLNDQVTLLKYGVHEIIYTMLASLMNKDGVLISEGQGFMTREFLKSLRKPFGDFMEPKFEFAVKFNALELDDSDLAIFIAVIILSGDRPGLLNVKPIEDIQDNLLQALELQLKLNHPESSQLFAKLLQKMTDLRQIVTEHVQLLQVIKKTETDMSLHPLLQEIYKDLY

COc1ccc(C(=O)c2ccccc2)c(O)c1
active: [6] 25 µM | [7] 11.1 µM
inactive: all other assays above

CCCCC(CC)COC(=O)/C=C/c1ccc(OC)cc1 (stereo not drawn)
inactive: [2]

C=C[C@@]1(C)CC(=O)[C@]2(O)[C@@]3(C)[C@@H](O)CCC(C)(C)[C@@H]3[C@H](O)[C@H](OC(C)=O)[C@@]2(C)O1
active: [3] 0.51 µM | [4] 0.817 µM | [5] 0.799 µM | [7] 0.609 µM | [8] 0.726 µM | [9] 0.418 µM | [10] 0.774 µM
inactive: [1] | [2]

CCOC(=O)C1=NOC(c2ccccc2)(c2ccccc2)C1
inactive: [1] | [2]

CCCCCC[C@@H](O)C/C=C\CCCCCCCC(=O)OCC(O)CO (stereo partly drawn)
inactive: [1] | [2]

O=C(O)c1cc(O)c2ccccc2c1O
active: [1] 73.7 µM | [2] 73.2 µM | [9] 0.445 µM
not listed: [6]
inactive: all other assays above

O=C(O)/C=C/c1ccccc1
inactive: [1] | [2]

COc1ccc(-c2coc3cc(O)cc(O)c3c2=O)cc1
inactive: [1] | [7] | [10]
active: [3] 6.15 µM | [4] 7.39 µM | [5] 7.4 µM | [8] 3.65 µM | [9] 5 µM
